Source: PubChem BioAssay
hgDAF-12 ag = H. glycines DAF-12 receptor agonists, primary screen, cell-based, luminescence, HEK293, GAL4 fusion, UAS-luciferase; HEK293 GAL4-hgDAF12 UAS-luciferase reporter, agonist luminescence; normalized to butyrate control; activation, % at 6.8 µM; 1.8% of 370,000 active;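 active = activation above a cutoff set at the mean of all screened compounds plus 3 SD, cut at about 10% in these data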
DAX1 inh-1 = DAX1 (NR0B1) inhibitors on StAR promoter, primary screen, cell-based, luminescence, SF-1 (NR5A1), full-length DAX-1. HEK293T StAR-luciferase reporter, SF-1/DAX-1 repression relief. inhibition, % at 6.8 µM. 1.1% of 370,000 active;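 active = inhibition above the mean over all tested compounds plus 3 SD, cut at about 3.6% in these data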;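 note: higher inhibition means more luminescence from relief of DAX-1 repression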
hcDAF-12 act = H. contortus DAF-12 nuclear receptor activators, primary screen, cell-based, luminescence, HEK293, lit1-tk-luc reporter | HEK293 hcDAF-12 lit1-tk-luc reporter; 0% DMSO, 100% Δ7-dafachronic acid | activation, % at 6.8 µM | 1.4% of 370,000 active;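 active = activation above the mean of all tested compounds plus 3 SD, cut at about 5.5% in these data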
DAX1 inh-2 = DAX1 (NR0B1) inhibitors, primary screen, cell-based, HEK293, Gal4-DAX1, luciferase luminescence | Nuclear receptor subfamily 0 group B member 1 (Homo sapiens), P51843 | 0.99% of 340,000 active | AID 504766, 2011 | inhibition, % at 6.75 µM | HEK293 Gal4-DAX1 luciferase reporter;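 active = inhibition above the mean over all tested compounds plus 3 SD, cut at about 4.2% in these data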;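 note: inhibition shows as a rise in luminescence from relieved DAX1 repression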
Target sequence (P51843 207-470 limits assumed): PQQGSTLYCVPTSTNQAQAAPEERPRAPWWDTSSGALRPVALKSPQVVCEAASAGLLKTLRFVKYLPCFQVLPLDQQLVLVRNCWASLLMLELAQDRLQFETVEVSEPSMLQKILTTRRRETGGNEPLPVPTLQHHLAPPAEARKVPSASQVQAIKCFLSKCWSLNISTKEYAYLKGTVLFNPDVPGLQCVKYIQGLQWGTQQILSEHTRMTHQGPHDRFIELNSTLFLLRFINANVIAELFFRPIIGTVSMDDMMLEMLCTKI
ssDAF-12 act = S. stercoralis DAF-12 nuclear receptor activators, primary screen, cell-based, luminescence, HEK293, GRIP1 co-expression, lit1-tk-luc | Nuclear hormone receptor DAF-12 (Strongyloides stercoralis) | 1% of 370,000 active | activation, % at 6.8 µM | HEK293 ssDAF-12/GRIP1 lit1-tk-luc reporter; % of 3 µM dafachronic acid response;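 active = activation above the mean over all tested compounds plus 3 SD, cut at about 0.9% in these data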
DAX1 conf = DAX1 (NR0B1) inhibitors relieving SF-1 repression, confirmation, cell-based, luminescence, HEK293T, full-length DAX-1, SF-1 activated StAR promoter; shares compounds with DAX1 inh-1; HEK293T StAR-promoter luciferase reporter, SF-1/DAX-1 repression; inhibition, % at 6.8 µM; 87% of 2,400 active;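 active = inhibition above the average of every tested compound plus 3 SD, cut at about 3.8% in these data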
SF1 mutant ctr = StAR reporter signal changes without DAX1, counter-screen for DAX1 inhibitor project, cell-based, luminescence, AF-2 mutant SF-1, transactivation; shares compounds with DAX1 inh-1; HEK293 StAR-luciferase, SF-1 AF2 mutant; inhibition, % at 6.8 µM; 78% of 2,400 active;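 active = inhibition above the mean of all tested compounds plus 3 SD, cut at about 3% in these data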
LXRb hcDAF ctr = LXR agonists, Gal4 luciferase reporter, confirmation, counter-screen for hcDAF-12 agonist project, cell-based, luminescence, HEK293, H. contortus campaign. shares compounds with hcDAF-12 act. HEK293 Gal4-LXR tk-luc reporter, 24 h; normalized: DMSO 0%, positive control 100%. activation, % at 6.8 µM. 3,400 tested, under 10 active. AID 743027, 2013;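 active = mean percent activation of the reporter above a cutoff set as the average over tested compounds plus their standard deviation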
hcDAF12 ag = H. contortus DAF-12 receptor agonists, confirmation, cell-based, luminescence, HEK293, lit1-tk-luc, triplicate; shares compounds with hcDAF-12 act; HEK293 hcDAF-12 lit1-tk-luc reporter; % of Δ7-dafachronic acid response; activation, % at 6.8 µM; 61% of 3,400 active; AID 743032, 2013;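 active = mean activation across triplicate tests above the threshold derived from the earlier primary screen, cut at about 5.5% in these data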
hgDAF12 ag = H. glycines DAF-12 receptor agonists, confirmation, cell-based, luminescence, HEK293, GAL4-LBD fusion. shares compounds with hgDAF-12 ag. HEK293 GAL4-hgDAF12 luciferase reporter, agonist mode; percent of butyrate response. activation, % at 6.8 µM. 80% of 3,300 active. AID 743050, 2013;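 active = mean activation over triplicate wells above the hit cutoff derived from the earlier primary screen, cut at about 11% in these data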
LXR ag 2 = LXR agonists, Gal4 luciferase reporter, confirmation, counter-screen for hgDAF-12 agonist project, cell-based, luminescence, HEK293, H. glycines campaign | shares compounds with hgDAF-12 ag | 3,300 tested, under 10 active | 24 h | activation, % at 6.8 µM;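 active = mean activation of the triplicate above a set limit carried over from the primary screen, none filed active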
Hits are given with their value; – = inactive; · = no result shown. Most compounds without a hit are left out; they make up all but 4.1% or so of the library.

SMILES	hgDAF-12 ag	DAX1 inh-1	hcDAF-12 act	DAX1 inh-2	ssDAF-12 act	DAX1 conf	SF1 mutant ctr	others
CNC(=O)Oc1ccc(-c2cn3cc(Cl)ccc3n2)cc1	14	6.1	6.4	–	1.6	9.8	3.5	hgDAF12 ag=21;LXR ag 2=–
C[C@@H]1CNCCN1c1ccc(N2CC[C@H](O)C2)c(C#N)c1	–	–	–	·	–	·	·
Cc1cc(N2CCNC[C@@H]2C)ccc1N1CCN[C@@H](C)C1	–	–	–	·	–	·	·
CCCC(C)C1C(C#N)=C(N)Oc2c1c(=O)oc1ccccc21 (stereo unspecified)	–	–	–	–	–	·	·
Cc1ccc(C(=O)C2CN3CCC2CC3)cc1 (stereo unspecified)	–	–	–	–	–	·	·
O=C(c1ccc(F)cc1Cl)N1CCC2(CC1)OCCO2	–	–	–	–	–	·	·
CCc1c(C)nc(N)nc1N1N=C1SCC(=O)OC	–	–	–	–	–	·	·
O=C(NCCN1CCC2(CC1)C(=O)NCN2c1ccccc1)c1ccc(F)cc1	–	–	–	·	–	·	·
O=C(CN1CCCCC1)c1ccc2c(c1)OCO2	–	–	–	5.6	–	·	·
O=C(N/N=C/c1c(O)n(C2CCCCC2)c(=S)[nH]c1=O)c1ccccc1	–	4.8	–	–	–	–	–
c1ccc2oc(-c3ccc4c(c3)CNCc3cnnn3-4)cc2c1	–	5.0	–	·	–	7.0	4.6
O=C(N/N=C/c1c(O)n(C2CCCCC2)c(=S)[nH]c1=O)c1ccccc1O	–	–	–	–	–	·	·
NCCNc1ccc([N+](=O)[O-])c2cccnc12	–	–	–	6.0	–	·	·
Cc1ccc(N2C(=O)NC(=O)/C(=C/c3ccc(OC(=O)c4cccs4)cc3)C2=O)cc1	–	–	–	–	–	·	·
CCN(CC)C(=O)c1ccc(NC(=O)Nc2ccccc2F)cc1	11	6.5	–	–	–	8.9	4.2
CC(C)C(NC(=O)C(C(C)C)N(C)C)C(=O)N(C)C(C(=O)N1CCCC1C(=O)N1CCCC1C(=O)NCc1ccccc1)C(C)C (stereo unspecified)	–	5.4	–	–	–	21	–
C=C(C=O)CC1CC(O)[C@]2(C)OC3CC4OC5C[C@]6(C)O[C@]7(C)CCC8OC9C[C@]%10(C)OC%11C(C)=CC(=O)OC%11CC%10OC9C[C@@H](C)C8OC7CC6O[C@]5(C)C/C=C\C4OC3CC2O1 (stereo partly specified)	–	·	–	·	–	·	·
CN1CCN(Cc2cc(=O)n3ccsc3n2)CC1	–	–	–	–	–	·	·
O=Cc1cn(Cc2c(F)cccc2Cl)nc1-c1ccccc1	–	–	–	–	–	·	·
O=C1NC(=S)N(C2CC2)C(=O)/C1=C/c1ccc2c(c1)CCN2CCCCl	–	–	–	–	–	·	·
N=C1c2ccccc2CN1NC(=O)c1ccccc1	–	–	–	–	–	·	·
COC1CCC(OC2CC(C3(C)CCC4(CC(O)C(C)C(C(C)/C=C(\C)C(=O)C(C)CC(C)C(=O)O)O4)O3)OC3(OC(C4OC(O)(CO)C(C)CC4C)CC3C)C2C)OC1C (stereo unspecified)	–	9.6	–	–	–	–	–
N=C1c2ccccc2CN1CC(=O)c1ccccc1	20	7.0	23	–	2.6	11	7.2	LXRb hcDAF ctr=–;hcDAF12 ag=7.3;hgDAF12 ag=24;LXR ag 2=–
Cc1c(C(c2ccc(F)cc2)c2c(O)c3ccccc3oc2=O)c(=O)n(-c2ccccc2)n1C (stereo unspecified)	–	–	–	–	–	·	·
O=c1[nH]cnc2nc(-c3ccc(N(CCCl)CCCl)cc3)[nH]c12	–	5.5	–	–	–	11	–
SMILES	hgDAF-12 ag	DAX1 inh-1	hcDAF-12 act	DAX1 inh-2	ssDAF-12 act	DAX1 conf	SF1 mutant ctr	others
c1ccc(Cc2cnc(N3CCNCC3)nc2)cc1	–	–	–	·	–	·	·
Clc1cc(Cl)cc(CN2Cc3ccccc3-n3nncc3C2)c1	–	–	–	·	–	·	·
N#CC[N+]1(CCCNP2(=O)C=C(c3ccccc3)OC(c3ccccc3)=C2)CCOCC1	–	–	–	6.2	–	·	·
CCCCN1CCN(C(=O)COc2cc(=O)n(C)c3ccccc23)CC1	–	–	–	·	–	·	·
CCOC(=O)[C@]12Cc3ccccc3[C@H]1N(CCC(=O)OC)C(=O)c1cc(OC)ccc12	–	7.2	–	·	–	4.1	9.3
Cc1ccc2c(c1)NP(=S)(Oc1ccccc1)N2 (stereo unspecified)	12	8.0	7.5	4.5	1.0	6.5	2.9	LXRb hcDAF ctr=–;hcDAF12 ag=–
Cc1c(C(c2ccc(O)cc2)c2c(O)c3ccccc3oc2=O)c(=O)n(-c2ccccc2)n1C (stereo unspecified)	–	–	–	–	–	·	·
C=CCn1c(O)c(C(CC)=Nc2cccc(C(F)(F)F)c2)c(=O)[nH]c1=O	–	–	6.1	–	–	·	·
